# Measured values published in ChEMBL document CHEMBL3433997, “St. Jude Leishmania screening dataset” (2016).
# Biological target: Solute carrier family 2, facilitated glucose transporter member 1 (Homo sapiens) (UniProt P11166)
# Assay: ST_JUDE_LEISH: Cytotoxicity at 2uM final concentration against transgenic Leishmania Mexicana promastigotes LmGLUT1 that are glucose transport deficient and complemented with the human glucose transporter GLUT1. Activity is measured by DNA content using SYBR green in vitro
# Format: functional
# Chain of Solute carrier family 2, facilitated glucose transporter member 1 (Homo sapiens) (P11166 whole entry): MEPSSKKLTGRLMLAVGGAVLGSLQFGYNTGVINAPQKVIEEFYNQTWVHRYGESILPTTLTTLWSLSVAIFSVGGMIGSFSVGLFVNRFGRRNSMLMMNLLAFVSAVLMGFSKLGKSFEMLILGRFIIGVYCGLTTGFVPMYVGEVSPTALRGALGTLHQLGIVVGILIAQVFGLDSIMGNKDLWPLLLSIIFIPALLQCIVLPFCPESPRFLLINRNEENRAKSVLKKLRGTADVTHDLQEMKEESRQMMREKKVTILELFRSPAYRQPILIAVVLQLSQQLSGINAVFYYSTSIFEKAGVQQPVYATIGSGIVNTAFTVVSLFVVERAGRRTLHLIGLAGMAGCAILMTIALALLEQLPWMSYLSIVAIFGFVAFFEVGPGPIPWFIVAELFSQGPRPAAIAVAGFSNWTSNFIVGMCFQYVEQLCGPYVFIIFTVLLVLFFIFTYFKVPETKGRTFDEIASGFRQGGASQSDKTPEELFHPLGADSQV
row,SMILES,inhibition [%]
1,CC(CN(C)C)C(=O)Nc1cccc(-c2ccc(-c3nc4cc(C(F)(F)F)ccc4[nH]3)cc2)c1 (stereo unspecified),11
2,Cc1cc(OCc2ccccc2)c(OCc2ccccc2)cc1C(O)CN(C)Cc1ccccc1 (stereo unspecified),0.44
3,COc1ccccc1N1CCN(C(C(=O)NCc2ccc(C)cc2)c2ccc(C)cc2)CC1 (stereo unspecified),-0.68
4,CN(C)CCCN(C)c1cccc2c1nc(-c1cccnc1)n2CCNCc1ccccc1,6.47
5,CCOc1cc(C(=O)NC2CC(C)(C)N(C)C(C)(C)C2)ccc1-c1nc2cc(Cl)c(Cl)cc2[nH]1,5.59
6,CC(CN(C)C)C(=O)Nc1cccc(-c2ccc(-c3nc4ccccc4[nH]3)cc2)c1 (stereo unspecified),12.2
7,FC(F)(F)c1ccc2nccc(NCc3ccccc3)c2c1,6.8
8,CCN(CC)C(=O)C1CCN(C(C(=O)N2CCN(CC(=O)N3CCCC3)CC2)c2cc3ccccc3o2)CC1 (stereo unspecified),2.21
9,O=C(NC1CC1)c1ccc(N2CCC(Cc3ccccc3)CC2)c([N+](=O)[O-])c1,0.6
10,CCCOc1ccc(-c2nonc2NC(=O)c2cccc(OC)c2)cc1OCCC,8.68
11,FC(F)(F)c1cccc(Nc2nc(-n3ccnc3)nc(-n3ccnc3)n2)c1,1.93
12,COc1ccc2nccc(N3CCC(SCCNCc4ccc5c(n4)NC(=O)CS5)C3)c2n1 (stereo unspecified),-1.38
13,CCN(CCCN1CCCCC1)c1cc(C)nc(Nc2cc(Cl)ccc2C)n1,1.18
14,CCc1cc(NC2CCN(C)CC2)nc(Nc2cccc(OC)c2)n1,15
15,Cc1nnc2c(N(C(=O)NCCc3ccccc3)C(=O)NCCc3ccccc3)cc3cc(Cl)ccc3n12,11.2
16,CN1CCC(NCc2cccc(-c3ccc(S(=O)(=O)NCCc4ccccn4)c(F)c3)c2)CC1,1.22
